The supplement of paper PMC7393113
Several values for one entry are separate records, joined by “and”; a condition that tells them apart may be missing. Equal values may be shown once. Where a name gives a salt, the structure may show the parent alone. ± gives the standard deviation of the averaged measurements.

Test system: iBMDM (immortalised mouse bone-marrow-derived macrophages), LPS-stimulated
Assay: mitochondrial superoxide (MitoSOX fluorescence) fold increase over unstimulated control; higher = more LPS-induced mitochondrial ROS (less inhibition)
Conditions: inhibitor concentration: 500 nM, LPS: 100 ng/ml
How it was run: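 After 20 h in phenol-red-free 1% FCS/DMEM in black 96-well plates, immortalised mouse bone-marrow-derived macrophages were exposed to kinase inhibitors (500 nM) for 30 min, 1 μM MitoSox for 10 min and then LPS (100 ng/ml). A ClarioStar plate reader recorded fluorescence at 510/580 nm every 60 min for 4 h. The reported mitochondrial superoxide is the mean fold induction versus untreated macrophages over triplicate wells.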

SMILES | mitochondrial superoxide (time after LPS: 1 h) | mitochondrial superoxide (time after LPS: 2 h) | mitochondrial superoxide (time after LPS: 4 h)
COc1cc2c(Nc3ccc(NC(=O)c4ccccc4)cc3)ncnc2cc1OCCCN1CCOCC1 | 1.34 ± 0.06 | 1.44 ± 0.069 | 1.52 ± 0.037
O=c1ncn2nc(Sc3ccc(F)cc3F)ccc2c1-c1c(Cl)cccc1Cl | 1.16 ± 0.045 | 1.21 ± 0.014 | 1.28 ± 0.037
CO[C@@H](C(=O)N1Cc2[nH]nc(NC(=O)c3ccc(N4CCN(C)CC4)cc3)c2C1)c1ccccc1 | 1.3 ± 0.035 | 1.38 ± 0.029 | 1.48 ± 0.038
Cc1c(NC(=O)OC[C@@H]2COCCN2)cn2ncnc(Nc3ccc4c(cnn4Cc4cccc(F)c4)c3)c12 | 1.57 ± 0.034 | 1.74 ± 0.077 | 1.9 ± 0.045
Cc1ccc(NC(=O)c2ccc(CN3CCN(C)CC3)cc2)cc1Nc1nc(-c2cccnc2)cs1 [Masitinib (AB1010)] | 1.44 ± 0.013 | 1.52 ± 0.067 | 1.72 ± 0.12
CCN(CC)CCCCNc1ncc2cc(-c3cc(OC)cc(OC)c3)c(NC(=O)NC(C)(C)C)nc2n1 | 1.16 ± 0.036 | 1.11 ± 0.048 | 1.12 ± 0.045
C=CC(=O)Nc1cccc(Oc2nc(Nc3ccc(N4CCN(C)CC4)cc3OC)ncc2Cl)c1 | 1.42 ± 0.03 | 1.53 ± 0.052 | 1.68 ± 0.041
CCN(CC)CCNC(=O)c1c(C)[nH]c(/C=C2\C(=O)Nc3ccc(F)cc32)c1C [Sunitinib Malate] | 1.61 ± 0.057 | 1.73 ± 0.072 | 1.7 ± 0.099
CCN1C(=CC(C)=O)Sc2ccc(OC)cc21 | 1.417 ± 0.014 | 1.44 ± 0.089 | 1.63 ± 0.1
CC(C)CCN1c2nc(Nc3cc(F)c(O)c(F)c3)ncc2N(C)C(=O)C1C (stereo not given) | 1.14 ± 0.036 | 1.21 ± 0.047 | 1.321 ± 0.0097
N#CC(=C(/N)Sc1ccccc1N)/C(C#N)=C(\N)Sc1ccccc1N | 1.36 ± 0.043 | 1.4 ± 0.048 | 1.45 ± 0.047
C=CC(=O)Nc1ccc2ncnc(Nc3ccc(OCc4cccc(F)c4)c(Cl)c3)c2c1 | 1.18 ± 0.017 | 1.204 ± 0.0092 | 1.42 ± 0.13
Cc1cc(F)c(Nc2ncnc3cc(OCc4ccccc4)ccc23)cc1O | 1.17 ± 0.075 | 1.11 ± 0.018 | 1.2 ± 0.016
O=C1NC(=O)C(=Cc2ccc(-c3ccc(F)cc3)o2)S1 (stereo in doubt) | 1.28 ± 0.044 | 1.55 ± 0.089 | 1.65 ± 0.081
COc1cc(OC)c(/C=C/S(=O)(=O)Cc2ccc(OC)c(NCC(=O)O)c2)c(OC)c1 | 1.071 ± 0.0096 | 1.15 ± 0.084 | 1.23 ± 0.086
CN(C)C1CCN(C(=O)c2ccc(NC(=O)Nc3ccc(-c4nc(N5CCOCC5)nc(N5CCOCC5)n4)cc3)cc2)CC1 | 1.1 ± 0.061 | 1.29 ± 0.014 | 1.58 ± 0.095
CC(=O)c1c(C)c2cnc(Nc3ccc(N4CCNCC4)cn3)nc2n(C2CCCC2)c1=O | 1.45 ± 0.032 | 1.45 ± 0.037 | 1.49 ± 0.03
OCCn1cc(-c2cnc3nnn(Cc4ccc5ncccc5c4)c3n2)cn1 | 1.37 ± 0.059 | 1.41 ± 0.018 | 1.498 ± 0.0039
FC(F)(F)c1ccc(/C=C/c2nc(COc3ccc(CCCCn4ccnn4)cc3)co2)cc1 [Mubritinib (TAK 165)] | 1.06 ± 0.033 | 1.17 ± 0.075 | 1.296 ± 0.0099
O=C(O)[C@]1(Cc2cccc(Nc3nccs3)n2)CC[C@@H](Oc2cccc(Cl)c2F)CC1 | 1.22 ± 0.027 | 1.39 ± 0.086 | 1.51 ± 0.044
O=c1cc(-c2cccc3c2Sc2ccccc2S3)oc(N2CCOCC2)c1 | 1.39 ± 0.034 | 1.48 ± 0.063 | 1.51 ± 0.084
N#CC1(c2ccc(NC(=O)c3cccnc3NCc3ccncc3)cc2)CCCC1 [Apatinib] | 1.09 ± 0.056 | 1.18 ± 0.021 | 1.36 ± 0.018

SMILES | mitochondrial superoxide (time after LPS: 1 h) | mitochondrial superoxide (time after LPS: 2 h) | mitochondrial superoxide (time after LPS: 4 h)
COc1ccc(C(=O)Nc2sc3c(c2C(N)=O)CCCC3)cc1OC | 1.42 ± 0.034 | 1.49 ± 0.045 | 1.64 ± 0.03
Cc1cc(C(C)Nc2ccccc2)c2nc(N3CCOCC3)cc(=O)n2c1 (stereo not given) | 1.51 ± 0.032 | 1.66 ± 0.072 | 1.74 ± 0.094
NCC(=O)Nc1ccc(-n2nc(C(F)(F)F)cc2-c2ccc3c(ccc4ccccc43)c2)cc1 | 1.414 ± 0.012 | 1.41 ± 0.031 | 1.49 ± 0.087
Cc1ccc(NC(=O)c2cccc(C(C)(C)C#N)c2)cc1Nc1ccc2ncn(C)c(=O)c2c1 | 1.07 ± 0.05 | 1.14 ± 0.084 | 1.349 ± 0.011
Cc1[nH]c(/C=C2\C(=O)Nc3ccc(S(=O)(=O)N(C)c4cccc(Cl)c4)cc32)c(C)c1C(=O)N1CCN(C)CC1 | 1.33 ± 0.11 | 1.4 ± 0.15 | 1.67 ± 0.27
Cc1cc2c(F)c(Oc3ncnn4cc(OC[C@@H](C)O)c(C)c34)ccc2[nH]1 | 1.337 ± 0.0099 | 1.44 ± 0.11 | 1.53 ± 0.14
Cc1cc(Nc2cc(N3CCN(C)CC3)nc(/C=C/c3ccccc3)n2)n[nH]1 | 1.19 ± 0.044 | 1.21 ± 0.011 | 1.32 ± 0.03
CN1CCN(c2ccc3nc(-c4c(N)c5c(F)cccc5[nH]c4=O)[nH]c3c2)CC1 [Dovitinib (TKI-258, CHIR-258)] | 1.62 ± 0.087 | 1.7 ± 0.026 | 1.91 ± 0.073
C[C@@H]1CCN(C(=O)CC#N)C[C@@H]1N(C)c1ncnc2[nH]ccc12 | 1.12 and 1.28 | 1.21 and 1.4 | 1.3 and 1.58
CNC(=O)c1ccc(C)c(-n2c(C)cc(OCc3ccc(F)cc3F)c(Br)c2=O)c1 | 1.33 ± 0.056 | 1.48 ± 0.059 | 1.6 ± 0.016
CN(C)Cc1cccc(N=C(c2ccccc2)c2c(O)[nH]c3cc(C(=O)N(C)C)ccc23)c1 | 1.11 ± 0.069 | 1.141 ± 0.011 | 1.31 ± 0.037
COc1cc(N2CCC(N)CC2)ccc1Nc1ncc(Cl)c(-c2c[nH]c3ccccc23)n1 | 1.21 ± 0.018 | 1.27 ± 0.025 | 1.36 ± 0.057
Cn1cnc(=N)c2[nH]cnc21 [3-Methyladenine] | 1.25 ± 0.078 | 1.34 ± 0.12 | 1.58 ± 0.15
CC(C)(C)Cn1c(N)nc2ccc(-c3[nH]c(C(C)(C)C)nc3-c3ccc(F)cc3)nc21 | 1.111 ± 0.0047 | 1.17 ± 0.032 | 1.33 ± 0.066
CCC[C@H](NC(=O)/C(C#N)=C/c1cccc(Br)n1)c1ccccc1 [Degrasyn (WP1130)] | 1.18 ± 0.047 | 1.34 ± 0.032 | 1.48 ± 0.038
COc1cc2nccc(Oc3ccc(NC(=O)Nc4cc(C)on4)c(Cl)c3)c2cc1OC [Tivozanib (AV-951)] | 1.14 ± 0.031 | 1.17 ± 0.037 | 1.24 ± 0.024
CNC(=O)c1ccccc1Sc1ccc2c(/C=C/c3ccccn3)n[nH]c2c1 [Axitinib] | 1.77 ± 0.17 | 1.78 ± 0.17 | 1.8 ± 0.058
NC1(C(=O)N[C@@H](CCO)c2ccc(Cl)cc2)CCN(c2ncnc3[nH]ccc23)CC1 | 1.38 ± 0.024 | 1.54 ± 0.046 | 1.61 ± 0.029
O=C(NCCCNc1nc(Nc2cccc(NC(=O)N3CCCC3)c2)ncc1I)c1cccs1 | 1.14 ± 0.041 | 1.18 ± 0.036 | 1.13 ± 0.051
O=C1c2ccc(Nc3ccc(F)cc3F)cc2CCc2ccc(OC[C@H](O)CO)cc21 [Skepinone-L] | 1.43 ± 0.05 | 1.41 ± 0.05 | 1.62 ± 0.049
COc1cc2ncnc(Nc3ccc(Cl)cc3F)c2cc1OC | 1.12 ± 0.029 | 1.24 ± 0.037 | 1.271 ± 0.0046
CO[C@H]1C[C@@H]2CC[C@@H](C)[C@@](O)(O2)C(=O)C(=O)N2CCCC[C@H]2C(=O)O[C@H]([C@H](C)C[C@@H]2CC[C@@H](O)[C@H](OC)C2)CC(=O)[C@H](C)/C=C(\C)[C@@H](O)[C@@H](OC)C(=O)[C@H](C)C[C@H](C)/C=C/C=C/C=C/1C [Rapamycin (Sirolimus)] | 1.7 ± 0.07 | 1.7 ± 0.094 | 1.7 ± 0.033

SMILES | mitochondrial superoxide (time after LPS: 1 h) | mitochondrial superoxide (time after LPS: 2 h) | mitochondrial superoxide (time after LPS: 4 h)
CN1CCC(CNc2ccc3ncc(-c4cccc(OC(F)(F)F)c4)n3n2)CC1 [SGI-1776 free base] | 1.13 ± 0.048 | 1.22 ± 0.052 | 1.33 ± 0.071
Cn1cc(C2=C(c3cn(CCCSC(=N)N)c4ccccc34)C(=O)NC2=O)c2ccccc21 [Ro 31-8220 Mesylate] | 1.57 ± 0.051 | 1.6 ± 0.0078 | 1.79 ± 0.12
Cc1c(Cn2c(C)nc3c(C(=O)O)cc(N4CCOCC4)cc32)cccc1C(F)(F)F | 1.394 ± 0.013 | 1.502 ± 0.0056 | 1.61 ± 0.048
COc1cc2c(Oc3ccc4[nH]c(C)cc4c3F)ncnc2cc1OCCCN1CCCC1 [Cediranib (AZD2171)] | 1.65 ± 0.088 | 1.65 ± 0.079 | 1.78 ± 0.081
Nc1ccc(-c2ccc3ncc4ccc(=O)n(-c5cccc(C(F)(F)F)c5)c4c3c2)cn1 [Torin 2] | 1.18 ± 0.042 | 1.17 ± 0.05 | 1.24 ± 0.1
Cc1cc(Nc2ncnc3ccc(-c4ccc(CNCCS(C)(=O)=O)o4)cc23)ccc1Oc1ccn2ncnc2c1 [HER2-Inhibitor-1] | 1.26 ± 0.072 | 1.34 ± 0.074 | 1.57 ± 0.063
Cc1ccc(C(=O)Nc2ccc(CN3CCN(C)CC3)c(C(F)(F)F)c2)cc1C#Cc1cnc2cccnn12 | 1.08 ± 0.068 | 1.13 ± 0.014 | 1.23 ± 0.048
CC(C)NC[C@@H](C(=O)N1CCN(c2ncnc3c2[C@H](C)C[C@H]3O)CC1)c1ccc(Cl)cc1 | 1.25 ± 0.045 | 1.49 ± 0.11 | 1.7 ± 0.094
CC(C)(C)NS(=O)(=O)c1cncc(-c2cc(F)c3nc(N)nn3c2)c1 | 1.09 ± 0.021 | 1.18 ± 0.038 | 1.31 ± 0.064
CS(=O)(=O)c1ccc(-c2cnc(N)c(C(=O)Nc3ccccc3)n2)cc1 | 1.23 ± 0.053 | 1.46 ± 0.052 | 1.6 ± 0.078
C=CC(=O)Nc1cc2c(Nc3ccc(F)c(Cl)c3)ncnc2cc1OCCCN1CCOCC1 [Canertinib (CI-1033)] | 1.59 ± 0.093 | 1.55 ± 0.14 | 1.87 ± 0.084
Cc1ccc([N+](=O)[O-])cc1S(=O)(=O)N(C)/N=C/c1cnc2ccc(Br)cn12 | 1.17 ± 0.09 | 1.17 ± 0.015 | 1.21 ± 0.027
Cc1ccc(NC(=O)c2ccc(CN3CCN(C)CC3)cc2)cc1Nc1nccc(-c2cccnc2)n1 [Imatinib (STI571)] | 1.28 ± 0.061 | 1.39 ± 0.18 | 1.49 ± 0.12
O=c1cc(N2CCOCC2)oc2c(-c3ccccc3)cccc12 | 1.36 ± 0.075 | 1.41 ± 0.086 | 1.52 ± 0.035
O=C1NC(=O)/C(=C/c2cccc(C(F)(F)F)c2)S1 | 1.27 ± 0.052 | 1.35 ± 0.074 | 1.53 ± 0.05
CN1CCN(c2cccc(Nc3nc4c(-c5ccc(S(C)(=O)=O)cc5)cccn4n3)c2)CC1 | 1.28 ± 0.037 | 1.45 ± 0.058 | 1.65 ± 0.051
CNC(=O)c1c(F)cccc1Nc1nc(Nc2cc3c(cc2OC)CCN3C(=O)CN(C)C)nc2[nH]ccc12 | 1.28 ± 0.057 | 1.47 ± 0.031 | 1.64 ± 0.015
C[C@@H]1COCCN1c1cc(C2(S(C)(=O)=O)CC2)nc(-c2cccc3[nH]ccc23)n1 | 1.19 ± 0.055 | 1.244 ± 0.0093 | 1.34 ± 0.052
Cc1cc([C@@H](C)Nc2ccccc2C(=O)O)c2nc(N3CCOCC3)cc(=O)n2c1 | 1.14 ± 0.043 | 1.22 ± 0.077 | 1.21 ± 0.027
CC(C)(C)c1nc(-c2cccc(NS(=O)(=O)c3c(F)cccc3F)c2F)c(-c2ccnc(N)n2)s1 | 1.25 ± 0.046 | 1.43 ± 0.054 | 1.73 ± 0.12
c1cncc(CN2CCC(n3ncc4c(N5CCOCC5)nc(-c5ccc6[nH]ccc6c5)nc43)CC2)c1 | 1.34 ± 0.059 | 1.48 ± 0.077 | 1.66 ± 0.063
